# Assay results reported in PubChem BioAssay AID463195 (Sanford-Burnham Center for Chemical Genomics, 2010).
# The campaign covered roughly 330,000 compounds. About 4,600 (1.4%) were called active. The full list was thinned out, with actives kept by preference. A number with no mark means an inactive call.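 The calls were made as follows: active = inhibition of 40% or more at the single tested concentration; inactive = the rest.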
# Assay: wild-type TIM10 yeast growth inhibition – luminescence, uHTS, counter-screen for tim10-1 yeast inhibitor project, primary screen (AID 463195);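 also: wild-type TIM10 isogenic control strain grown at permissive 25 °C; 0% = DMSO yeast wells and 100% = minimal medium wells without yeast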
# Conditions: S. cerevisiae TIM10 strain growth, BacTiter-Glo luminescence, 24 h; at 10 µM; active compounds read high
row,Compound,inhibition
1,O=S(=O)(c1ccccc1)N(Cc1cccc(F)c1)c1ccccc1,3.1%
2,Cc1ccc2nc(N3CCN(C(=O)c4ccco4)CC3)sc2c1,-6.8%
3,COc1ccccc1/C=C/CN1CCC(CO)(Cc2ccccc2)CC1,-1.7%
4,O=C(NCc1ccco1)c1ccc(Cn2c(=O)c3sccc3n(Cc3ccc(F)cc3)c2=O)cc1,2.56%
5,CCOc1ccc(N(CC(=O)NCC2CCCO2)S(=O)(=O)c2ccc(C)cc2)cc1 (stereo not drawn),16.8%
6,COc1ccc(/C=C(\C#N)C(=O)OCC(=O)N(C)C2CCS(=O)(=O)C2)cc1 (stereo not drawn),4.8%
7,Cc1ccc(/C=C/C(=O)OCC(=O)NCc2ccc(Cl)cc2)o1,-3.46%
8,CCN(CC)P(=O)(Nc1ccc(SC(F)F)cc1)c1ccc(N(C)C)cc1NC(=O)c1ccco1 (stereo not drawn),19%
9,COc1cc2cc(CN(CCN3CCCC3)C(=O)Nc3ccccc3Cl)c(=O)[nH]c2cc1OC,1.82%
10,CSCCC(NC(=O)c1ccccc1)C(=O)N1CCCCCCC1 (stereo not drawn),2.09%
11,Oc1ccccc1C1=NN(c2ccccc2)C(c2ccccc2)C1 (stereo not drawn),49% (active)
12,CC1CC(=O)Nc2ccccc2N1S(=O)(=O)c1cccs1 (stereo not drawn),5.91%
13,Cc1cc(-c2ccccc2)nc(N2CCC(C(=O)NC34CC5CC(CC(C5)C3)C4)CC2)n1,19.8%
14,COC(=O)c1sccc1NS(=O)(=O)c1ccc(F)cc1F,48.3% (active)
15,O=C(O)CC1(CC(=O)Nc2cccc(C(F)(F)F)c2)CCCC1,-9.42%
16,Cc1ccc(C(C)C)cc1OCC(=O)Nc1ccccc1N1CCCC1,-2.85%
17,O=C(O)CSc1ccc(S(=O)(=O)N2CCCC2)cn1,8.26%
18,O=C(O)CCCC(=O)N1N=C(c2ccco2)CC1c1ccco1 (stereo not drawn),-11.4%
19,O=C1c2ccccc2C(=O)c2c1cccc2N1CCN(CCO)CC1,12.2%
20,COCCNC(=S)N(CCc1c(C)[nH]c2ccc(C)cc12)Cc1cccnc1,-1.03%
21,COc1ccc(CCNC(=O)COC(=O)Cc2cccc(F)c2)cc1,7.57%
22,O=[N+]([O-])c1cccc(Nc2c3ccccc3nc3ccccc23)c1,42.1% (active)

row,Compound,inhibition
1,O=C(CNC(=O)c1cccnc1)N/N=C/c1cc(Br)c(O)c(Br)c1,-19.5%
2,CC(=O)Oc1ccc(N(C(C)=O)S(=O)(=O)c2ccc3ccccc3c2)cc1Br,48.2% (active)
3,Cc1cc(N=Nc2ccc3ccccc3c2)ccc1O,74.2% (active)
4,CCSc1ncnc2c(C#N)c3n(c12)CCCCC3,-29.8%
5,O=C(Nc1nnc(CCOCCOCCc2nnc(NC(=O)c3ccco3)s2)s1)c1ccco1,-7.13%
6,Nc1cc(OC(=O)c2ccccc2Br)nn1S(=O)(=O)c1ccccc1,46.5% (active)
7,O=C(COc1ccccc1Cl)Nc1ccccc1C(=O)NC1CC1,4.12%
8,COc1ccc(-c2oc3ncn(Cc4ccco4)c(=N)c3c2-c2ccc(OC)cc2)cc1,49% (active)
9,Nc1ccccc1SC(C[N+](=O)[O-])c1ccccc1 (stereo not drawn),59.3% (active)
10,CCCCC1S/C(=N/N=C/c2cccs2)NC1=O (stereo not drawn),5.03%
11,O=C(/C=C/c1cccs1)c1cc(Cl)ccc1OC(=O)N1CCOCC1,52.9% (active)
12,CN(C)CCc1c[nH]c2ccc(Cn3cncn3)cc12,5.24%
13,CN(C)C(=O)CCC(=O)N1CCCCC1C(=O)Nc1ccc(Oc2ccccc2F)cc1 (stereo not drawn),3.39%
14,O=C(Oc1c(-c2ccco2)oc2ccccc2c1=O)c1cccnc1,63.5% (active)
15,COc1nc(Oc2ccc(=O)n(C)n2)nc(N(C)C)n1,-5.67%
16,O=C(Nc1ccccc1Cl)/C(Cl)=C(\Cl)S(=O)c1ccccc1 (stereo not drawn),86.7% (active)
17,O=C(Nc1ccc(NC(=O)c2cccs2)cc1)c1ccc2ccccc2c1,-15.3%
18,COc1ccc(C)cc1NC(=O)C(Sc1ccccc1)c1ccccc1 (stereo not drawn),2.49%
19,COc1ccccc1NC(=O)CSc1nnc(Cn2nnc(-c3ccccc3)n2)n1-c1ccccc1,6.08%
20,Cc1cc(C)nc(SCC(=O)N(C)C)n1,-9.49%
21,Cn1c(Nc2ccccc2)cc(=O)n(C)c1=O,0.045%
22,CCC(CC)C(=O)Nc1c2c(nn1-c1ccc(C)cc1)CS(=O)(=O)C2,4.97%

row,Compound,inhibition
1,O=C(CSc1ccc(-c2ccco2)nn1)Nc1cccc(F)c1,6.71%
2,CC1(C)NC(=O)N(CCCCSc2ccc(Cl)cc2)C1=O,-13.6%
3,S=c1[nH]nc(CSCc2ccc(Cl)cc2Cl)n1-c1ccccc1,38.8%
4,O=C(c1ccc(F)cc1)C1CCN(Cc2cn[nH]c2-c2ccccc2)CC1,7.29%
5,Cc1cc(C)nc(S/C=C/C(=O)c2ccccc2)n1,49% (active)
6,O=C(ON=C1CCN(S(=O)(=O)c2ccccc2)CC1)c1ccc(Cl)cc1,48% (active)
7,O=C1C2C3C=CC(C4CC34)C2C(=O)N1c1nccs1 (stereo not drawn),-2.66%
8,O=C1/C(=C/c2cccs2)CCC1C1CCCC1 (stereo not drawn),-11.5%
9,Cc1ccc2[nH]c3c(=O)n(CC(=O)NCCc4ccc(Cl)cc4)ncc3c2c1,-0.819%
10,CS(=O)(=O)N(CC(=O)N1CCOCC1)c1ccc2c3c(cccc13)CC2,8.14%
11,CC(C)(CCl)C(=O)Nc1ccc(Sc2ccc(F)cc2)cc1,42.1% (active)
12,COc1ccc(Nc2oc(-c3ccccc3Cl)nc2C#N)cc1,13.8%
13,CN(C)CCCN(C(=O)c1ccc(S(=O)(=O)N2CCCCCC2)cc1)c1nc2cc3c(cc2s1)OCCO3,11.4%
14,CCOC(=O)CNC(=O)CSc1nc2cccnc2n1CC,7.72%
15,CNS(=O)(=O)c1ccc(NC(=O)C2CC(=O)N(c3ccc(Cl)cc3)C2)cc1 (stereo not drawn),-1.17%
16,CCOc1c(OC)cccc1C(=O)NCC1(c2ccccc2)CCCC1,27.6%
17,CCOc1cc(-c2cc(-c3ccc(NC(C)=O)cc3)nc(N)c2C#N)ccc1O,-6.1%
18,CC(=O)Nc1cccc(OCC(=O)/C=C2\N(C)c3ccccc3C2(C)C)c1,14.8%
19,CCN1CCN(c2ccc(NC(=O)c3cnccn3)cc2)CC1,-4.6%
20,COc1ccc(Cl)cc1N(CC(=O)N1CCCCC1)S(C)(=O)=O,1.46%
21,CC(C)c1ccc2c(c1)c(SC(C)(C)C)c(CC(C)(C)C(=O)O)n2Cc1ccc(Cl)cc1,3.33%
22,O=C(c1ccccn1)c1ncc(C(F)(F)F)cc1Cl,-12.3%

row,Compound,inhibition
1,CCCCN(CC)C(=O)CN(C)S(=O)(=O)c1cccc2nsnc12,-12.4%
2,O=C1C2N=NN(CC(=O)N3N=C(c4cccc5ccccc45)CC3c3ccccc3)C2C(=O)N1c1ccccc1 (stereo not drawn),22.8%
3,CC(=O)c1ccc(NC(=S)NC(=O)CC(C)C)cc1,28.8%
4,C/C(CC1CC(C)(C)OC1=O)=N/Nc1nc(-c2ccccc2)cs1 (stereo not drawn),17.6%
5,Cc1cccc(/C=N/NC(=O)CNc2cccc3ccccc23)n1,8.82%
6,CCSc1ccccc1C(=O)NCc1ccc(OC)cc1,-1.39%
7,Cc1nn(Cc2ccc(F)cc2)c(C)c1NC(=O)c1cccnc1Cl,-10.4%
8,Cc1[nH]c2ccccc2c1/C=C(/C#N)C(=O)NC(C)C,17.7%
9,COc1ccc2c(c1)cc1n2CCN=C1NN,76.6% (active)
10,COc1ccc(/C(N)=N/OC(=O)Cc2ccccc2)cc1,21.6%
11,Cn1nccc1/C=N\NC(=O)c1ccc(Cl)cc1,-2.29%
12,N/C(=N\OC(=O)N1c2ccccc2Sc2ccccc21)c1ccc(Br)cc1,-9.5%
13,COCCCN1C(=O)c2ccc(C(=O)OCC(=O)NCc3ccccc3OC)cc2C1=O,2.82%
14,Cc1cc2cc(CNC(=O)c3ccc(S(=O)(=O)N4CCOCC4)cc3)ccc2[nH]1,7.18%
15,Cc1ccc(S(=O)(=O)n2nc(OC(=O)C(C)(C)C)cc2N)cc1,17.1%
16,CC(C)N(Cc1ccccc1)C(=S)Nc1ccc(OC(F)F)cc1,44% (active)
17,Cc1cc(C)n(-c2nc(SCC(=O)N3CCCC3)c3c4c(sc3n2)CCCC4)n1,47.4% (active)
18,CN(C)CCN(C(=O)C1CCCCC1)c1nc2cc3c(cc2s1)OCO3,11.6%
19,CC(=O)N(Cc1cccs1)C1CCOC(C)(C)C1 (stereo not drawn),-0.323%
20,Cc1cc(NC(=O)CSc2ncc(C(F)(F)F)cc2Cl)no1,-8.23%
21,CCCOc1ccc(NC(=O)C2OC3OC(C)(C)OC3C3OC(C)(C)OC23)cc1 (stereo not drawn),-2.42%
22,O=C(O)c1ccc(N/N=C/c2cn(-c3ccccc3)nc2-c2cccs2)cc1,56.3% (active)
